Laboratory results: PubChem BioAssay (NCI)
“And” between values parts separate entries of the source, which are not always exact repeats. Equal entries are not always repeated. Compounds without any hit were thinned out: in the full panel of roughly 79,000, 15% have a hit. The source made the active and inactive calls. Rule as the data show it: active = growth inhibition above about 70%; inactive = the rest.

How the values were obtained:
[1] = NCI Yeast Anticancer Drug Screen. Data for the rad50 strain (AID 155);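 also: 0% = growth of vehicle-only cultures of the same strain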; details: S. cerevisiae rad50 strain growth inhibition; at 50.0 µM; hits give high values
Method in brief: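 Yeast carrying a defined DNA repair defect were exposed to test compounds, and growth was compared with vehicle-treated controls to give percent inhibition.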

[2] = NCI Yeast Anticancer Drug Screen. Data for the mec2-1 strain (AID 157); details: S. cerevisiae mec2-1 strain, at 50.0 µM, hits give high values
Method in brief: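 mec2-1 yeast strain, carrying an alteration in DNA damage repair or cell cycle control, was exposed to compounds; growth inhibition was measured relative to vehicle-treated controls.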

[3] = NCI Yeast Anticancer Drug Screen. Data for the sgs1 mgt1 strain (AID 161);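 also: 0% = growth of cultures given vehicle only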; details: S. cerevisiae sgs1 mgt1 strain, at 50.0 µM, hits give high values
Method in brief: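 Compounds are added to genetically altered yeast, and growth is compared with cultures given vehicle alone to give percent inhibition.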

[4] = NCI Yeast Anticancer Drug Screen. Data for the cln2 rad14 strain (AID 165);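 also: 0% = growth equal to vehicle treated cultures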; details: S. cerevisiae cln2 rad14 strain, at 50.0 µM, hits give high values
Method in brief: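 Yeast carrying cln2 and rad14 alterations (cell cycle control and DNA damage repair) were exposed to compounds. Growth inhibition was measured against vehicle-treated controls.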

[5] = NCI Yeast Anticancer Drug Screen. Data for the bub3 strain (AID 167); details: S. cerevisiae bub3 mutant strain, at 50.0 µM, hits give high values
Method in brief: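 Compounds were applied to a genetically altered yeast strain carrying a cell-cycle control defect. Growth inhibition was scored against vehicle-treated controls.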

[6] = NCI Yeast Anticancer Drug Screen. Data for the mlh1 rad18 strain (AID 175); details: S. cerevisiae mlh1 rad18 strain growth inhibition; at 50.0 µM; hits give high values
Method in brief: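 Growth inhibition of the yeast strain was measured after compound exposure and expressed relative to vehicle-treated controls. The strain carries defined defects in DNA damage repair.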

Measured: growth inhibition

O=c1[nH]cc(N=Cc2ccccc2Cl)c(=O)[nH]1.[Cl][Pt][Cl]
inactive: [1] 20.4% | [2] -5.75% | [3] -18.1% | [4] 1.95% | [5] 1.55% | [6] -9.05%

O=NN1CCNCC1
inactive: [1] -20.1% and -11.3% | [2] -16.1% and -24.3% | [3] -16.7% and -13.2% | [4] -24.5% and -9.25% | [5] -5.9% and -6.1% | [6] 8.2% and -2.55%

N.N.N.N.N.O=C([O-])CCl.[Co+3].[O-][Cl+3]([O-])([O-])[O-]
inactive: [1] -21.4% | [2] -7.45% | [3] -33.5% | [4] -0.1% | [5] -16.6% | [6] -31.4%

CC1CN1P1(N2CC2C)=NP(N2CC2C)(N2CC2C)=NP(N2CC2C)(N2CC2C)=N1 (centres undefined)
inactive: [1] -2.45% | [2] 1.3% | [3] 2.75% | [4] 15.7% | [5] -2.2% | [6] 5.5%

CCC1(CC)C(=O)C=CNC1=O
inactive: [1] 17.6% | [2] -20.6% | [3] 11.7% | [4] 1.1% | [5] -8.15% | [6] 8.15%

CC1(CCl)COP(=O)(NN)OC1 (centres undefined)
inactive: [1] 3.95% | [2] -3.15% | [3] -3.85% | [4] -28.7% | [5] 12% | [6] 5.35%

Nc1ccc([N+](=O)[O-])cc1[N+](=O)[O-]
inactive: [1] -24.9% | [2] 5.4% | [3] -21.2% | [4] -8.8% | [5] 0.6% | [6] 11%

CC(C)CCC1(CC[N+](C)(C)C)C(=O)NC(=O)NC1=O
inactive: [1] 5.95% | [2] -9.85% | [3] 6.15% | [4] -29.2% | [5] 10.7% | [6] -7.05%

N.N.O=P([O-])([O-])CN(CP(=O)([O-])[O-])CP(=O)([O-])[O-].[Pt+2]
inactive: [1] -4.25% | [2] -9.8% | [3] -11.1% | [4] -12.9% | [5] 1.15% | [6] -23.1%

O=C(O)CC1OCC=C2CN3CCC45c6ccccc6NC4C1C2CC35 (centres undefined)
inactive: [1] -30.8% and 9.3% | [2] -15.9% and -13.8% | [3] -31.9% | [4] 19.6% | [5] -57.6% | [6] -15.2% and 18.8%

CNC(=O)Oc1ccc(C=Nc2cccc([N+](=O)[O-])c2)cc1
inactive: [1] 2.9% | [2] 37.4% | [3] 14.7% | [4] 0.65% | [5] 34.9% | [6] 32.5%

O=[N+]([O-])c1ccc(OCc2ccc(COc3ccc(S(=O)(=O)F)cc3)cc2)c(Cl)c1
inactive: [1] -0.6% | [2] -8.15% | [3] -2.3% | [4] -6.35% | [5] -7.6% | [6] -7.5%

C1CC2OC2CC1C1CO1 (centres undefined)
inactive: [1] -0.4% | [2] -3% | [3] 4.7% | [4] -8.4% | [5] -17.1% | [6] -17.9%

O=C1CN=CN1
inactive: [1] -8.85% | [2] 8.85% | [3] -0.45% | [4] -12.6% | [5] -7.5% | [6] -5.3%

N#C[C@H](OC1OC(COC2OC(CO)C(O)C(O)C2O)C(O)C(O)C1O)c1ccccc1 (some centres undefined)
inactive: [1] -34.5% | [2] -34.6% | [3] -20.6% | [4] -1.3% | [5] -29.1% | [6] -28.1%

C/C1=N\NC(=O)c2ccccc2C(=O)N/N=C(\C)c2cccc1n2.O=[N+]([O-])[O-].[Zn+2]
inactive: [1] -8.85% | [2] -7.3% | [3] -10.2% | [4] 5.8% | [5] -38% | [6] -5.05%

S=P(Nc1ccccc1Cl)(Nc1ccccc1Cl)c1ccccc1
inactive: [1] 30.3% | [2] 25.8% | [3] 39.9% | [4] 37.9% | [5] 39.4% | [6] 21%

CN(C)C(=O)c1cc(N(CCCl)CCCl)c([N+](=O)[O-])cc1[N+](=O)[O-]
inactive: [1] -2.75% | [2] -10.1% | [3] -3.35% | [4] 2.3% | [5] -13.6% | [6] 0.3%

CCOP(=O)(OCC)/C(C#N)=C/c1ccccc1OC
inactive: [1] 40.5% | [2] -1.3% | [3] 0.15% | [4] -4.65% | [5] -14.8% | [6] 27.6%
